Paper PMC12136788
Positions count from the first letter of the chain named. Over roughly 5,800 sequences, “enrichment r” has its median near 0.54; the highest 2% begin near 16. This excerpt belongs to a sample that is enriched for the highest values.

B1: chr2:205797254:205797461:+|3pUTR|ENSG00000118257|msi1|FALSE|unique (ssRNA)
RNA: GGGAGUUCUACAGUCCGACGAUCUCACCCUCCCAUGAUGCGCAGUGUUCAGAAAGCUGGUAAGUCCUAGGGAUUUCCAGAAGUAGCCUGCAGAAGAAGGUAAGUUUGAAAGCCACUCCAGGGGUCCUGAUGCUGUCAUGCUCACAACAGAGGAUUGAGCAUCA
B2: ENSG00000107863:be:win_2651|CDS|ENSG00000107863|bound_else_gene|NA|bound_elsewhere_windowed (ssRNA)
RNA: GGGAGUUCUACAGUCCGACGAUCAGGGUCUGGAUGAUUACAGAGAAGAUGCAAAAUUGUCCUUUAAGCACGUAUCUAGUCUGAAGGGAAUCAAGAUCGCAGACAGCCAAAAGUCAUCAGAAGACUCUGGGUCCAGAAAAGAUUCAACAGAGGAUUGAGCAUCA
B3: chr10:74136666:74136778:-|CDS|ENSG00000185009|unk|FALSE|unique (ssRNA)
RNA: GGGAGUUCUACAGUCCGACGAUCUUCAGAGGCUGCAAUUAAGGAUAAUGUGGUCAUAGUAUAUGAACUCUUAGAAGAAAUGUUAGACAAUGGAUUUCCACUGGCUACCGAAUCUAACAUUUUGAAAGAAUUGAUUAAACCACCCAACAGAGGAUUGAGCAUCA
B4: chr1:94529602:94529703:-|3pUTR|ENSG00000117525|msi1|total|mutant (ssRNA)
RNA: GGGAGUUCUACAGUCCGACGAUCUGGAAGGAAAUUGGGUGCAUUUCCCGGACUUUUCUAACAUAUGUCUAUAAUACCGUGUUCCGGUUCUUUUUUUUUUCAGGAAUACAUUUGGAAAUUCAAAACAAUUGGCAAACUUUGUAUCAACAGAGGAUUGAGCAUCA
B5: chr12:64147824:64147925:+|3pUTR|ENSG00000196935|unk|FALSE|unique (ssRNA)
RNA: GGGAGUUCUACAGUCCGACGAUCCAUCUCUGUGGUGUCUUUGUUCCUUUCCUUUCAUUCAUCACUACUUUCUCCUUGACAGCUAGCUUGCAUUAAAUAAUGUGAAACUUUUACCUUUAAAAUAUUUUUUUAUCUCACUUUCAUCAACAGAGGAUUGAGCAUCA
B6: chr3:125228010:125228111:-|3pUTR|ENSG00000163848|msi1|FALSE|unique (ssRNA)
RNA: GGGAGUUCUACAGUCCGACGAUCAGUUCUCUUCAUAUUUCAUAACUACAUUUCAAUAAUUCUAAACUUUCUACAUUGAUUUUUAGAUACUUAUUUUUCAAGCUUGGUUUCUCAGCUGAUCAGAUGAAUUUAUUCAACUUCAAUCAACAGAGGAUUGAGCAUCA
B7: chr12:49764829:49764866:+|3pUTR|ENSG00000139644|msi1_unk|FALSE|overlapping (ssRNA)
RNA: GGGAGUUCUACAGUCCGACGAUCACUUUUAAAGAAAAUACCUAACAGAUUUUUAAUAUAGUUAUCUCUACCACUUUCUUUUCUAGUUUCUUGAUUUUCAGCUCAGGCUGCAUUCUAACUCAUACUGUGAAGACAAAGGUGUUUCAACAGAGGAUUGAGCAUCA
B8: chr5:43295829:43295944:-|CDS|ENSG00000112972|unk|FALSE|unique (ssRNA)
RNA: GGGAGUUCUACAGUCCGACGAUCAAUAUCCUAGCUUUAUUCUAAAGUCAAACUUUAAAAUUUCAUGGCUUAUAUGAAUUUCAUAGUUUCCUUGGACUUCUCUUUCAGAGGGAAAUGAUAAAGAUUUUACCUUGAAUGAUUUUGCAACAGAGGAUUGAGCAUCA
B9: ENSG00000100485:stop:overlap|stop_codon|ENSG00000100485|stop_codon|NA|stop_codon (ssRNA)
RNA: GGGAGUUCUACAGUCCGACGAUCAUAUAUAUACACAUAUAUAUACACACACACACACAUUUUAUGUGUCAGUUUUCAAUAUAUAGUUAACACAAAAGCUCUCAGCUUUUAAUUCAAAUAUAGGGAAUAUUUUUAACUUCACAGCAACAGAGGAUUGAGCAUCA
B10: chr1:93888438:93888539:-|3pUTR|ENSG00000023909|msi1|total|mutant (ssRNA)
RNA: GGGAGUUCUACAGUCCGACGAUCAGAUAUUUUUCCUGUCAUUGAUGAGAUAUAUCAGAGUAACUGGAGCCGCUGGGAUUUACCCGCCGUGUAAAUAAAAUUCACUCUUCAAUACAUGAAUGGAAACUUAAAUUUUUUUUUAUGCAACAGAGGAUUGAGCAUCA
B11: chr1:93888438:93888539:-|3pUTR|ENSG00000023909|msi1|FALSE|unique (ssRNA)
RNA: B10 RNA with C69U, C70A, C83U, C84A, C86U, C87A
B12: chr11:58422334:58423261:-|CDS|ENSG00000172365|control|control|control (ssRNA)
RNA: GGGAGUUCUACAGUCCGACGAUCACACACUAGUGAGGUGAUUCUGGUUUUUAUGUCAAGCUUUAAUAUCUUUUUUGUUCUUCUAGUUAUCUUUAUCUCCUACUUGUUCAUAUUCAUCACCAUCUUGAAGAUGCAUUCAGCUAACAACAGAGGAUUGAGCAUCA
B13: chr3:125228010:125228111:-|3pUTR|ENSG00000163848|msi1|total|mutant (ssRNA)
RNA: B6 RNA with U83C, A84C
B14: chr1:162785649:162785750:+|3pUTR|ENSG00000162733|unk|FALSE|unique (ssRNA)
RNA: GGGAGUUCUACAGUCCGACGAUCUGAAUGUUGUUUUUUUGAAUGAACAUAAGAUAGAAACAAAAACUUCUCAUCCAGUUAACUAGAGUGAAUGUAGGGAGAAUUGUUUUGCUUGUAACAUGGAGAGUUUAUUUUCAAGUGAGGCAACAGAGGAUUGAGCAUCA
B15: chr15:77046258:77046342:-|3pUTR|ENSG00000140391|msi1_unk|FALSE|overlapping (ssRNA)
RNA: GGGAGUUCUACAGUCCGACGAUCAAAAAUAUUUACUGUAGUCCAAUAAGAUAGCAGCUGUACAAAAUGACUAAAAUAGAUUGUAGGAUCAUAUGGCGUAUAUCUUGGUUCAUCUUCAAAAUCAGAGACUGAGCUUUGAAACUACAACAGAGGAUUGAGCAUCA
B16: chr2:128192346:128192447:+|3pUTR|ENSG00000136731|msi1|FALSE|unique (ssRNA)
RNA: GGGAGUUCUACAGUCCGACGAUCAGAAAAUGAUGUUACCACUAAAAUAUUUUCUCCAAGAAGGCAUACUGUAACAGAAAAGAUAGGUAAGAUAUUUUUUUCCCAAGAAGUAAGAAUUGAUUGUGCUGAAUGUUCAAACUCUGGCAACAGAGGAUUGAGCAUCA
B17: chr16:3727831:3727932:-|CDS|ENSG00000005339|unk|FALSE|bound_elsewhere (ssRNA)
RNA: GGGAGUUCUACAGUCCGACGAUCCGUCUCACCCCAGACUGGUUCCCCCCACCCCGGACUCGCAGUCACCAUGGCCAGCUCCAUAGAUCAGGGACACUUGGGGAACCCCGAACAGAGUGCAAUGCUCCCCCAGCUGAACACCCCCAACAGAGGAUUGAGCAUCA
B18: chr16:30193532:30193793:-|CDS|ENSG00000169627|control|control|control (ssRNA)
RNA: GGGAGUUCUACAGUCCGACGAUCGCCUUAGUAAGGGCGGAAGUGAGUUUUCCAGCGGAAGUGGCUCCUGUAAGGCAGCAAGGUAGCGUGGCCGGCGCCCGAGCUGGGGUUGUGUCCCUGCUGGGCUGCCGUUCCAGCUGGACUCAACAGAGGAUUGAGCAUCA
B19: chrX:101412715:101412817:+|CDS|ENSG00000126945|unk|FALSE|unique (ssRNA)
RNA: GGGAGUUCUACAGUCCGACGAUCGGGUAUGGAGGCUAUGAUGACUAUGGUGGCUAUAAUGAUGGAUAUGGCUUUGGGUCUGAUAGAUUUGGAAGAGACCUCAAUUACUGUUUUUCAGGAAUGUCUGAUCAUAGAUACGGAGAUCAACAGAGGAUUGAGCAUCA
B20: chr11:28036422:28036524:-|CDS|ENSG00000121621|unk|FALSE|unique (ssRNA)
RNA: GGGAGUUCUACAGUCCGACGAUCCAGCUCAAUGAUUCUCUUAGCAAAGAACUUCAGCCUAUUGUAUAUACACCAGAAGACUGUAGAAAAGCUUUUCAAAAUCCGUCUACAGUAACCUUAAUGAAACCAUCAUCAUUUACUACACAACAGAGGAUUGAGCAUCA
B21: chr5:132541444:132541810:-|three_prime_utr|ENSG00000113525|control|control|control (ssRNA)
RNA: GGGAGUUCUACAGUCCGACGAUCAAAUUGAUAUACUUUUUUCUUAUUUAACUUAACAUUCUGUAAAAUGUCUGUUAACUUAAUAGUAUUUAUGAAAUGGUUAAGAAUUUGGUAAAUUAGUAUUUAUUUAAUGUUAUGUUGUGUCAACAGAGGAUUGAGCAUCA
B22: chr9:83661418:83661519:-|3pUTR|ENSG00000135018|msi1|FALSE|unique (ssRNA)
RNA: GGGAGUUCUACAGUCCGACGAUCUAUAGUUGGGUGACCAGAUUUUGUCCUGCAUCUGUCCAGUUUAUUUGCUUUUUAAACAUUAGCCUAUGGUAGUAAUUUAUGUAGAAUAAAAGCAUUAAAAAGAAGCAAAUCAUUUGCACUCAACAGAGGAUUGAGCAUCA
B23: chr11:74334375:74334476:-|3pUTR|ENSG00000165434|msi1|FALSE|unique (ssRNA)
RNA: GGGAGUUCUACAGUCCGACGAUCUUUUUGUUUUAUUUUUAAAAUGUGUAAAACAUCUUUUGUUUUAUAUGCUUUUAAGAAUGUAGAUUGUAAUUUAGGAAAUGGCAUAUAUUCUGCAAAGUGGUAUAAUGUUGUAUAUAUGAACAACAGAGGAUUGAGCAUCA
B24: chr8:25429562:25429664:-|3pUTR|ENSG00000104756|unk|FALSE|unique (ssRNA)
RNA: GGGAGUUCUACAGUCCGACGAUCAGAAAAGCACUCAUUUAAUAGAUGUAGGGAAACUAGAUAUUGCUGCCUUUUGAAUGGGGUAGGGGGGUUUACCUGGUUUUAUGACCAGGCAUAGUAUCUAUUAUAUUUGCUUUUAAAUAGCAACAGAGGAUUGAGCAUCA
B25: chr6:98868534:98874277:-|three_prime_utr|ENSG00000112234|control|control|control (ssRNA)
RNA: GGGAGUUCUACAGUCCGACGAUCAUUAAAAUUAAUGUGCUUUGUUGGGGUUUAAUUUUGGGAUUGGUUUUGGGUUUUGUUUUUAGUUGUUUUAAUGGUAAGAAUUAAGACAUUUGUAGAUUUUAAAGAAAAAUAUGAAAUUGUCAACAGAGGAUUGAGCAUCA
B26: chr9:83661418:83661519:-|3pUTR|ENSG00000135018|msi1|total|mutant (ssRNA)
RNA: B22 RNA with U26C, A27C, U83C, A84C, U93C, A94C, U105C, A106C

molecular target: MSI1 full-length (mouse, UniProt Q61474 1-362); assay: nsRBNS (natural sequence RNA bind-n-seq); RBNS binding buffer (assumed for nsRBNS): 25 mM Tris pH 7.5, 150 mM KCl, 3 mM MgCl2, 0.01% Triton X-100, 500 ug/ml BSA, 20 U/ml SUPERase-In, 4 C; UNK is unkempt and MSI1 is Musashi-1; names of the RNAs are library labels; protein concentration not given here; high values mean tight binding
Sequence (Q61474 whole entry): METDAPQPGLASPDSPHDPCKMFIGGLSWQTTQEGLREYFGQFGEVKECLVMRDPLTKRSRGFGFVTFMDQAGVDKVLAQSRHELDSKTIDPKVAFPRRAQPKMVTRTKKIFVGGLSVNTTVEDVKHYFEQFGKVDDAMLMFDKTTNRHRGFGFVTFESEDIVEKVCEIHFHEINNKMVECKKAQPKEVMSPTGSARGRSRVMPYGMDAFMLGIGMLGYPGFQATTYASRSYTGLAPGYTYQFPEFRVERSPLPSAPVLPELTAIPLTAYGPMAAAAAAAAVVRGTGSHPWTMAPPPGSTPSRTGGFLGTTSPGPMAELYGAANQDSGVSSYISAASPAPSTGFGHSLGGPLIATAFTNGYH

| Binder | binding signal [enrichment R] |
| --- | --- |
| B1 | 0.607 |
| B2 | 0.365 |
| B3 | 0.651 |
| B4 | 0.407 |
| B5 | 7.22 |
| B6 | 5.53 |
| B7 | 3.05 |
| B8 | 0.654 |
| B9 | 2.06 |
| B10 | 0.484 |
| B11 | 28.4 |
| B12 | 23.6 |
| B13 | 18.6 |
| B14 | 2.65 |
| B15 | 9.31 |
| B16 | 0.593 |
| B17 | 0.562 |
| B18 | 0.62 |
| B19 | 0.771 |
| B20 | 0.992 |
| B21 | 2.88 |
| B22 | 26.4 |
| B23 | 3.15 |
| B24 | 2.16 |
| B25 | 21.9 |
| B26 | 0.203 |
